Here are results for 66 molecules from PubChem BioAssay AID1259349 (Broad Institute, 2017).

Several values for one entry are separate records, joined by “and”; a condition that tells them apart may be missing. Equal values may be shown once. Screen size: about 17,000 compounds; about 1,100 (6.5%) were called active. The sample holds actives, similar compounds and a random draw of the others, so the mix is not that of the screen.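 How the source made its calls: active means z-score of -3 or lower, meaning strong loss of probe binding signal; inactive means the rest.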 The source holds several records for some structures; these can differ, active in one and inactive in another.

Chain of Insulin-degrading enzyme (Homo sapiens) (P14735 42-1019 limits assumed): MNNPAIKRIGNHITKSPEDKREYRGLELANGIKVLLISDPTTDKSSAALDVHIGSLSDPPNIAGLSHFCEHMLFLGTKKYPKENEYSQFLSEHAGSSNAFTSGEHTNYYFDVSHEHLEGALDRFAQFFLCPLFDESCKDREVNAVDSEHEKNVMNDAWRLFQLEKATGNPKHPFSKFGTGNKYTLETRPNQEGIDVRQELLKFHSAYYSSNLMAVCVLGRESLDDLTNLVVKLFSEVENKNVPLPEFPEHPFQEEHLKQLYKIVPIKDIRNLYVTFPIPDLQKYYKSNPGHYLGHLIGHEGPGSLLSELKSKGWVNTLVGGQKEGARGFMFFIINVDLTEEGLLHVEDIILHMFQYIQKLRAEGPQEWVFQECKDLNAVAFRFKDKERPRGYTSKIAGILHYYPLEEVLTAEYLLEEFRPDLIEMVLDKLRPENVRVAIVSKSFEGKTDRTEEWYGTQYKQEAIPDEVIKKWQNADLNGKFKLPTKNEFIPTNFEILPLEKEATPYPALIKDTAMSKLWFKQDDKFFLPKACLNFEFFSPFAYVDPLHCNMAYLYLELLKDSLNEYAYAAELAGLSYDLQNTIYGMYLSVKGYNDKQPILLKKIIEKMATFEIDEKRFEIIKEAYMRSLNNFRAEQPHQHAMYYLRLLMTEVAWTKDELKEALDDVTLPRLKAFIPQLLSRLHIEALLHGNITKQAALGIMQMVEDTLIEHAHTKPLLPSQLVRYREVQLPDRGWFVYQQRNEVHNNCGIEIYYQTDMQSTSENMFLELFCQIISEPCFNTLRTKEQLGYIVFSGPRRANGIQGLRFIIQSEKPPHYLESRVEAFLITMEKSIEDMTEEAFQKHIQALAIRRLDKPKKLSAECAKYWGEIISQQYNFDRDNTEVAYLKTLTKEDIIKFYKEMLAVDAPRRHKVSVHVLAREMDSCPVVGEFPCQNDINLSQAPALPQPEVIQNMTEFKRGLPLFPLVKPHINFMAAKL

This experiment concerns the target Insulin-degrading enzyme (Homo sapiens) (UniProt P14735). Description: displacers of FL-6b probe from IDE – biochemical, fluorescence anisotropy, probe displacement, primary screen (AID 1259349).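 Further: His-tagged human IDE residues 42-1019 made in E. coli with 30 nM FL-6b probe.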 The note with it: purified IDE, FL-6b probe fluorescence polarization; at 20 µM; stronger effect = lower value.
Regarding `O=C(c1cccc(F)c1)N1CCCCN2[C@@H](CO)[C@H](c3ccc(-c4cncnc4)cc3)[C@@H]2C1`, the z-score is 1.94 (inactive).

`O=C(C[C@@H]1C=C[C@@H](NC(=O)c2ccc3c(c2)OCO3)[C@H](CO)O1)NC1Cc2ccccc2C1`: the z-score is 0.748 (inactive). Under `O=S(=O)(Cc1ccccc1)N1CCCCN2[C@H](CO)[C@@H](c3ccc(-c4cncnc4)cc3)[C@H]2C1` stands 1.15 (inactive); under `CN(C)C(=O)c1cccc(-c2ccc(C3[C@@H]4CN(S(=O)(=O)c5ccc(F)cc5)C[C@H]3N4)cc2)c1` (stereo partly specified), 4.34 (inactive) and 3.12 (inactive). With `COc1ccc2c3c(n(C)c2c1)[C@@H](CO)N(Cc1ccccc1F)CC31CCN(C(=O)C2CCOCC2)CC1` the figure was -2.72 (inactive); with `OC[C@H]1[C@@H](c2ccc(-c3ccccc3F)cc2)[C@@H]2CN(Cc3ccncc3)CCCCN12`, -0.42 (inactive). With `OC[C@@H]1[C@@H](c2ccc(C#CC3(O)CCCC3)cc2)[C@@H]2CN(Cc3cncnc3)CCCCN12` the figure was 0.144 (inactive); with `CCCC#Cc1ccc([C@H]2[C@@H](CO)N3CCCCN(S(=O)(=O)CC)C[C@H]23)cc1`, 3.29 (inactive). Take `COCC(=O)Nc1ccc2c(c1)OC[C@@H](C)N(Cc1ccccc1C(=O)O)C[C@@H](C)[C@H](OC)CN(C)C2=O`: the z-score is 1.82 (inactive). `O=C(CN1CCOCC1)N1CCCCN2[C@@H](CO)[C@H](c3ccc(-c4ccccc4)cc3)[C@@H]2C1`: the z-score is -0.926 (inactive). With `CC(C)C#Cc1ccc([C@H]2[C@@H](C#N)N(C(=O)CN(C)C)[C@H]2CO)cc1` the figure was 0.732 (inactive); with `CC(C)CC#Cc1ccc([C@H]2[C@H]3CN(C(=O)CN4CCOCC4)CC(=O)N3[C@H]2CO)cc1`, 4.32 (inactive).

As for `COCC(=O)N1CC(=O)N2[C@@H](CO)[C@@H](c3ccc(C#CC(C)C)cc3)[C@@H]2C1`, the z-score is 1.03 (inactive). With `O=S(=O)(Cc1ccccc1)N1CCCCN2[C@@H](CO)[C@H](c3ccc(-c4ccccc4)cc3)[C@@H]2C1`, the z-score was 2.58 (inactive). As to `O=C1CCCCn2nncc2COC[C@@H](Cc2ccccc2)N1`, the z-score was 0.104 (inactive). Under `C[C@@H](NC(=O)C[C@H]1CC[C@H]2[C@H](COc3ccc(NS(=O)(=O)c4ccc(Cl)cc4)cc3C(=O)N2C)O1)c1ccccc1` stands 0.297 (inactive); under `CCCNC(=O)N1[C@H](CNC(=O)c2cccc(F)c2)[C@H](c2ccccc2)[C@@H]1CO`, 1.46 (inactive). Under `COc1cccc(-c2ccc([C@@H]3[C@@H](CO)N4C(=O)CN(C(=O)C5CCCCC5)C[C@H]34)cc2)c1` stands -3.69 (active). Under `O=C(C1CCCCC1)N1CC(=O)N2[C@H](CO)[C@H](c3ccc(Br)cc3)[C@H]2C1` stands 2.21 (inactive); under `N#C[C@H]1[C@@H](c2ccccc2-c2ccccc2F)[C@@H](CO)N1C(=O)C1CCC1`, -0.535 (inactive); under `COc1cccc(-c2ccc([C@@H]3[C@H]4CN(C(=O)c5cccnc5)CC(=O)N4[C@H]3CO)cc2)c1`, -6.37 (active). On to `CCC(=O)N(C)C[C@H]1[C@H](c2ccc(C3=CCCCC3)cc2)[C@@H](CO)N1C(C)=O`, for which the z-score is 3.35 (inactive). With `CO[C@H](CN(C)C(=O)c1cnccn1)[C@@H](C)CN([C@@H](C)CO)S(=O)(=O)c1ccccc1`, the z-score is 1.89 (inactive). As to `N#C[C@@H]1[C@@H](c2ccc(-c3ccccc3)cc2)[C@@H](CO)N1C(=O)Cc1ccccc1`, the z-score was 1.8 (inactive). With `CCCC#Cc1ccc([C@H]2[C@H]3CN(Cc4cncnc4)CCCCN3[C@H]2CO)cc1` the figure was 1.82 (inactive).

In the case of `O=C1NCCCOCc2cn(nn2)CC[C@@H]1Cc1ccc(-c2ccccc2)cc1`, the z-score is -0.0302 (inactive). Take `N#C[C@@H]1N[C@@H](CO)[C@@H]1c1ccc(C#Cc2ccccc2F)cc1`: the z-score is -3.8 (active).

`COc1ccccc1C#Cc1ccc([C@H]2[C@H](CO)N3CCCCN(C(=O)C4CCC4)C[C@@H]23)cc1`: the z-score is -12.3 (active). In the case of `COc1ccccc1NC(=O)N1CC(=O)N2[C@H](CO)[C@H](c3ccc(C#Cc4ccccc4)cc3)[C@H]2C1`, the z-score was -2.66 (inactive). `O=C(CN1CCOCC1)N1CC(=O)N2[C@H](C1)[C@H](c1ccc(/C=C/c3ccccc3)cc1)[C@@H]2CO`: the z-score was -5.55 (active). Under `CC(C)C#Cc1ccc([C@@H]2[C@H]3CN(C(=O)NC(C)C)CCCCN3[C@H]2CO)cc1` stands 1 (inactive); under `CCC(=O)N1[C@@H](CO)[C@H](c2ccc(-c3cccc(F)c3)cc2)[C@@H]1CNC(C)=O`, 2.2 (inactive); under `CCC(=O)N1CCCCN2[C@H](CO)[C@@H](c3ccc(-c4cccnc4)cc3)[C@H]2C1`, 0.698 (inactive). With `COc1ccc(NC(=O)N2CC(=O)N3[C@H](CO)[C@@H](c4ccc(-c5ccc(C)cc5)cc4)[C@H]3C2)cc1` the figure was -0.113 (inactive); with `O=C(Nc1ccc(C(F)(F)F)cc1)N1[C@@H]2CNC[C@H]1C2c1ccc(-c2ccncc2)cc1` (stereo partly specified), 3.1 (inactive) and 5.44 (inactive). Under `Cc1ccccc1-c1ccc(C2[C@@H]3CN(C(=O)C4CCCCC4)C[C@H]2N3)cc1` (stereo partly specified) stands 1.9 (inactive) and -13.9 (active); under `Cn1cnc(S(=O)(=O)N2C[C@@H]3N[C@H](C2)C3c2ccc(-c3ccccc3F)cc2)c1` (stereo partly specified), 0.547 (inactive) and 0.421 (inactive).

With `COc1ccc2c3c([nH]c2c1)[C@H](CO)N(Cc1ccc(F)cc1)CC31CCN(Cc2ccccn2)CC1`, the z-score was -1.44 (inactive). Under `COc1cccc(S(=O)(=O)Nc2ccc3c(c2)[C@@H]2C[C@@H](CC(=O)NC4CCCCC4)O[C@H](CO)[C@@H]2O3)c1` stands -0.362 (inactive). With `Cc1cccc(-c2ccc([C@@H]3[C@H](CO)N4CCCCN(C(=O)c5ccc6c(c5)OCO6)C[C@@H]34)cc2)c1` the figure was -4.42 (active). Consider `COCC#Cc1ccc([C@@H]2[C@@H](CO)N3C(=O)CN(C(=O)C4CCOCC4)C[C@@H]23)cc1`, for which the z-score is 0.89 (inactive).

For `CCCC#Cc1ccc([C@@H]2[C@@H](CO)N3C(=O)CN(C(=O)c4ccncc4)C[C@@H]23)cc1`, the z-score is 1.2 (inactive).

Consider `Cc1ccc(S(=O)(=O)Nc2ccc3c(c2)C(=O)N([C@H](C)CO)C[C@@H](C)[C@H](CN(C)S(=O)(=O)c2cccs2)OCCCC[C@@H](C)O3)cc1`, for which the z-score is -0.652 (inactive). On to `O=C(C1CCCC1)N1CC(=O)N2[C@H](CO)[C@H](c3ccc(Br)cc3)[C@H]2C1`, for which the z-score was 3.78 (inactive). With `CNC[C@@H]1OCCCC[C@H](C)Oc2ccc(NC(=O)Nc3ccc(OC)cc3)cc2C(=O)N([C@H](C)CO)C[C@@H]1C` the figure was 1.03 (inactive). As to `O=C(c1ccc(F)cc1)N1CCCCN2[C@@H](CO)[C@H](c3ccc(-c4ccccc4)cc3)[C@@H]2C1`, the z-score was -0.452 (inactive). Under `COc1cccc(C#Cc2ccc([C@H]3[C@@H](CO)N(C(=O)c4ccccn4)[C@H]3C#N)cc2)c1` stands 0.995 (inactive); under `O=C(C1CCCC1)N1[C@@H](CO)[C@@H](c2ccccc2)C12CN(Cc1ccc(F)cc1)C2`, 1.26 (inactive); under `COc1cccc(-c2ccc([C@@H]3[C@@H](CO)N(C(=O)c4ccccn4)[C@H]3C#N)cc2)c1`, -6.41 (active). Under `COCC(=O)N1CC(=O)N2[C@H](C1)[C@@H](c1ccc(C#Cc3cccc(OC)c3)cc1)[C@@H]2CO` stands -5.09 (active). Under `Cc1ccccc1-c1ccc([C@H]2[C@@H](CO)N3C(=O)CN(C(=O)c4cccnc4)C[C@@H]23)cc1` stands -8.42 (active); under `CCCC#Cc1ccc([C@H]2[C@H]3CN(C(=O)c4cccnc4)CC(=O)N3[C@H]2CO)cc1`, 0.452 (inactive). Regarding `O=S(=O)(c1ccccc1F)N1[C@@H]2CNC[C@H]1C2c1ccc(-c2cncnc2)cc1` (stereo partly specified), the z-score is 2.04 (inactive).

For the molecule `COc1ccc(-c2ccc([C@@H]3[C@@H](C#N)N(C(=O)C4CCC4)[C@@H]3CO)cc2)cc1`, the z-score was 4.33 (inactive). On to `C[C@@H]1COCc2cn(nn2)CC[C@H](C)C(=O)N1`, for which the z-score is 0.508 (inactive). With `COc1ccccc1C#Cc1ccc([C@H]2[C@@H](C#N)N(C(=O)C3CCCCC3)[C@@H]2CO)cc1` the figure was -7.41 (active); with `CN(C)C(=O)c1ccc(-c2ccc(C3[C@@H]4CN(C(=O)Nc5ccccc5)C[C@H]3N4)cc2)cc1` (stereo partly specified), 0.753 (inactive). With `CN(C)CC#Cc1ccc([C@H]2[C@H]3CN(S(=O)(=O)c4ccccc4F)CCCCN3[C@H]2CO)cc1` the figure was 1.11 (inactive); with `C[C@H]1CN([C@@H](C)CO)S(=O)(=O)c2ccc(C#CC3(O)CCCC3)cc2O[C@@H]1CN(C)C(=O)Nc1cccc(F)c1`, -0.533 (inactive); with `CN(C)CC(=O)N1[C@H](C#N)[C@H](c2ccccc2-c2cccc(C(=O)N(C)C)c2)[C@@H]1CO`, 4.1 (inactive). Regarding `Cc1ccc(-c2ccc([C@H]3[C@H]4CN(S(=O)(=O)c5cccc(F)c5)CC(=O)N4[C@H]3CO)cc2)cc1`, the z-score is 1.96 (inactive). Under `C[C@H](CO)N1C[C@H](C)[C@H](CN(C)C(=O)Nc2cccc(Cl)c2Cl)OCc2ccccc2-c2ccccc2C1=O` stands -1.18 (inactive); under `O=C(C1CC1)N1CC(=O)N2[C@H](CO)[C@@H](c3ccc(-c4ccccc4F)cc3)[C@@H]2C1`, -6.21 (active); under `O=C(C1CCC1)N1CCCCN2[C@H](CO)[C@H](c3ccc(-c4ccncc4)cc3)[C@@H]2C1`, -0.182 (inactive).

Consider `O=C(c1cccnc1)N1CC(=O)N2[C@H](CO)[C@@H](c3ccc(-c4ccc(F)cc4)cc3)[C@@H]2C1`, for which the z-score is -1.03 (inactive). Turning to `CCCC#Cc1ccc([C@H]2[C@H]3CN(C(=O)Nc4ccc(F)cc4)CC(=O)N3[C@H]2CO)cc1`, the z-score is 3.77 (inactive).
